# Source: the supplement of paper PMC3334620
# In all, about 33,000 sequences were measured (“E-score (-0.5 to 0.5)”: median about -0.0059, highest 2% from about 0.26 on). Only a selection was taken, and the highest values are over-represented in it overall.
# Biological target: T1, Cin5 (UniProt P40917)
# T1 sequence: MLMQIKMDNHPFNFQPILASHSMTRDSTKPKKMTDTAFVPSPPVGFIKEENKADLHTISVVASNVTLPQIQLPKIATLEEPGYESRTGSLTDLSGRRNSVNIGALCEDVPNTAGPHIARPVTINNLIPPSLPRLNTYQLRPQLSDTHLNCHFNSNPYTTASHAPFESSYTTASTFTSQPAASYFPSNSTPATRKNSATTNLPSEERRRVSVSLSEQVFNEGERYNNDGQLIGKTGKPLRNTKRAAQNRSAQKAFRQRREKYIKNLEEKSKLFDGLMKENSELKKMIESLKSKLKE
# Experiment: PBM E-score (8-mer binding enrichment) (E-score (-0.5 to 0.5)); higher = stronger / more preferred TF binding
# Conditions: protein concentration: 100 nM; construct: GST-full length
# How it was run: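 Universal all-10-mer Agilent arrays, double-stranded by primer extension on fresh or once-stripped slides, were probed with about 100-200 nM GST-tagged yeast transcription factors made by PURExpress. Fluorescent anti-GST detected bound protein, and masliner normalised the scans. E-scores from the Universal PBM Analysis Suite were given to each ungapped eight-base word pooled with its reverse complement.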
row,Sequence,PBM E-score
1,AATATTAT,0.343
2,CTTGATTA,0.222
3,TAGATGCA,0.0348
4,CAACTATC,0.0334
5,TGGCCTAA,-0.0968
6,GTTATTAA,0.214
7,CCTTGCAC,-0.0869
8,ATTTTTCC,-0.0233
9,AATGCAAA,0.275
10,GTTTATTA,0.215
11,CTTGAGCA,-0.216
12,GGATATTA,0.143
13,ATGCATTC,0.163
14,AAAAAACG,0.125
15,ATTACAGA,0.0804
16,ATATCGCA,-0.00978
17,CTAAGAAA,-0.0357
18,CTATAGTC,-0.063
19,GCAGTACC,-0.0675
20,ACAACTTA,0.184
21,GTACCATA,-0.04
22,AAGGATCG,0.00025
23,ACTCCCGC,-0.0164
24,ATATTAAC,0.28
25,ATAAGCAT,0.118

row,Sequence,PBM E-score
1,ACTCCTAA,0.00319
2,TACTGCCA,0.0854
3,ATACAACG,0.174
4,ACGGCAAG,-0.0312
5,CTATTTTC,0.0963
6,GGTATGAA,0.126
7,ATCATTTC,0.264
8,ACAACCTA,0.0123
9,TCTATTAA,0.109
10,AATACCTC,0.0347
11,AACATTAA,0.114
12,CTACATAA,0.0697
13,AAACCGCC,0.0261
14,AATAATCA,0.257
15,ATAACCAG,0.0194
16,ACATTCGA,0.0628
17,AAATAGAC,0.143
18,GGAGCTCC,-0.164
19,ATCTAATA,0.19
20,GGGTAATA,0.122
21,CAATGGTA,0.101
22,ATAGGCAA,0.157
23,AAATGTAG,0.101
24,AGGGATTA,0.0341
25,GTTAGTAA,0.111

row,Sequence,PBM E-score
1,AACTCAAT,0.165
2,CCGCATAA,0.283
3,GACATACA,0.314
4,AAGACCCG,-0.133
5,AAATAGAG,-0.0761
6,CCCATATA,0.178
7,ATGTCATA,0.299
8,CTAATACC,0.104
9,ACTATAGG,-0.0568
10,GAATGGAA,0.181
11,CCCTGTGC,-0.18
12,CTAACCAA,0.0775
13,CAATCCCA,-0.0745
14,ACTGTAAG,0.143
15,ATCCCGCG,0.258
16,GTTCGACA,0.0859
17,ATAACGAA,0.294
18,ATAATAGA,0.221
19,CTAAGCCA,-0.074
20,GTATTATA,0.267
21,CATGGCTA,0.037
22,ATTTTCCC,0.0377
23,ATATTACC,0.317
24,AATTTACG,0.234
25,CAGCATGC,-0.0241

row,Sequence,PBM E-score
1,ATCCGGAT,0.259
2,CCATAAAC,-0.114
3,AGGCCAAC,-0.251
4,CCATAATA,0.226
5,AACCCTTA,0.168
6,GGATCAAA,0.0839
7,GAAAAATA,0.158
8,GATAAATA,0.245
9,TATACTGA,0.274
10,ATCTAATC,0.306
11,TCACGTAA,0.322
12,TATAAGCA,0.256
13,AGTATCCC,0.0604
14,CAGACTGG,-0.108
15,AAGCTTAT,0.231
16,AAACAATA,0.287
17,TAATACGA,0.12
18,ACATTAAA,0.152
19,AAATGTAA,0.14
20,AAAGGCGG,-0.104
21,TAATGAAA,0.203
22,ATCGTGTC,0.0401
23,AATAATGT,0.273
24,CAATATTC,0.102
25,CTAAATAC,0.085

row,Sequence,PBM E-score
1,CTCAGGTA,0.0217
2,ATCCGTTC,0.0322
3,CAATCTTA,0.0906
4,AGTATTCA,0.165
5,GTAGAACA,-0.165
6,GCACCGGC,-0.178
7,ACAAATTG,0.248
8,AACAATTC,0.111
9,GTTGATGA,0.154
10,GTTATGTA,0.276
11,AAGCCAAT,0.122
12,CTAGTGAC,-0.0966
13,ACATCATG,0.0711
14,GACGCTTA,-0.059
15,ACAACTTC,0.296
16,GGGACACC,-0.238
17,ACCTATAA,-0.0275
18,ACGTAACG,0.214
19,CTTTGGTA,-0.205
20,AAGCACTC,-0.0467
21,CCCGGAGG,-0.377
22,ACAACCAC,0.0998
23,CCTCGCCC,0.0221
24,ACATTATG,0.106
25,AATCCCGA,0.26

row,Sequence,PBM E-score
1,CTCAGCAA,0.0669
2,GGATCAGA,-0.042
3,ACACCTCG,0.0498
4,TTATCAAA,0.298
5,CCGATTAA,0.117
6,CAGTATTA,0.294
7,ATTAACAG,0.0268
8,ACTGGAGC,-0.253
9,ACCAATTA,0.266
10,TAATACTA,0.372
11,GTCATTAA,0.279
12,CAAGAAGC,0.0478
13,CTTACACA,0.259
14,ATTATAAG,0.188
15,CGATATTA,0.355
16,CCTATTAA,0.111
17,ATAAATCA,0.185
18,AACAATAC,0.187
19,CTAGGTTA,0.118
20,ATTGCTGA,0.115
21,GCAACTCA,0.00079
22,AGCAGCAG,-0.0447
23,ATACATAA,0.286
24,AGCCTTGC,-0.0563
25,AACAAATG,0.0424

row,Sequence,PBM E-score
1,ATCATAAT,0.327
2,AATAATCG,0.247
3,AAATGAGA,0.128
4,AGCCGACG,-0.0574
5,AATATTGC,0.235
6,ATTGAGTA,0.262
7,CAGGTCCC,-0.187
8,GTGAGATA,0.164
9,ATTTCCTC,0.09
10,ATTGTCTC,-0.017
11,CTGCTGAC,0.26
12,ATTAGTAG,0.0962
13,AATTACGG,0.141
14,CCCCTCGA,0.0859
15,AGTTTTTG,0.107
16,CGGTTGCA,-0.146
17,AGGTATTG,0.126
18,AAAGTTGC,0.0362
19,ATATCTCA,0.277
20,TAATTATA,0.351
21,ATCCGACG,0.0285
22,ATACTAAA,0.265
23,CCTAATCC,0.029
24,AAATGATC,0.00639
25,ACCGCCGC,-0.101

row,Sequence,PBM E-score
1,GTAATCGA,0.275
2,AAATTATG,0.24
3,ATAAGCAG,0.33
4,ACGCCTTG,-0.0542
5,GAATAATA,0.291
6,AATGCATA,0.116
7,GCAATACC,0.0147
8,ATTAATTC,0.238
9,AGTTGAAG,-0.00489
10,GAAGTGAA,0.202
11,TAAGCAGA,0.306
12,TATGTCAA,0.294
13,AAAAGGGA,-0.1
14,GTAGATTA,0.232
15,CTGGTTTC,0.0335
16,GATCTGGA,-0.125
17,ATATCAAA,0.166
18,GATCCCTA,-0.0517
19,CATATATA,0.322
20,GTTACTAA,0.168
21,CTCAGGGA,-0.0496
22,GGGGAAAC,-0.0321
23,GCACCGAC,-0.0796
24,CGATTACC,0.143
25,TACGATGA,0.12

row,Sequence,PBM E-score
1,CATAATGG,0.0936
2,TACAAATA,0.239
3,CCTAGAGA,-0.119
4,AACTTGCG,-0.0652
5,CCCAGTAA,0.0641
6,CCGGAGTC,0.014
7,AGATGATC,0.119
8,TTATAAAA,0.289
9,ACTGCCCT,-0.0972
10,AGTTTCTG,0.0528
11,CCCGATAG,-0.0593
12,ACTAATAT,0.234
13,AATATTGA,0.172
14,CGCGCCGA,-0.124
15,ATGCTACA,-0.0162
16,CTCGACCC,-0.157
17,AACGCGAA,0.281
18,ATACAACC,0.0923
19,CTATACTA,0.198
